M18AAP inhibitor = blocks P. falciparum M18 aspartyl aminopeptidase; AID 1822; 1.2% of 290,000 active; recombinant PfM18AAP, H-Glu-NHMec fluorogenic cleavage; inhibition, % at 7.35 µM;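 active = inhibition above the campaign mean inhibition over all tested compounds plus 3 SD, cut at about 28% in these data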
ALR inh = inhibitors of human sulfhydryl oxidase ALR; 3.8% of 290,000 active; P55789; inhibition, % (no concentration beside the values); AID 485317; purified ALR, DTT oxidation, H2O2 HRP-luminol luminescence;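 active = mean replicate inhibition above about 79%, with every replicate also reaching it, limit read from the data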
Target sequence (P55789 whole entry, looked up): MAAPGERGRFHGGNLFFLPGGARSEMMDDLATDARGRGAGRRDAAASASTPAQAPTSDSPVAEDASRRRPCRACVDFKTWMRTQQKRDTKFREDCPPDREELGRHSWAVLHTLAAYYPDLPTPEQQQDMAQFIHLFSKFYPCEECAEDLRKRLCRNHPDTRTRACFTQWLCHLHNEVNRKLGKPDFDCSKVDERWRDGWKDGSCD
PfGluPho inh = PfG6PD (Plasmodium falciparum) enzyme inhibition; PfGluPho enzyme, NADPH resazurin-diaphorase fluorescence; inhibition, % at 20 µM; 0.78% of 350,000 active; AID 504690;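 active = inhibition reaching at least a set limit at 20 µM in the primary screen, cut at about 59% in these data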
H9c2 protect = myocardial damage modulation in H9c2 cells | H9c2 cardiomyocytes, H2O2 injury protection, ATPLite, 2 h | protection from H2O2 cell death, % at 20 µM | 0.63% of 360,000 active | AID 588492;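 active = compounds giving at least 50% protection of heart cells from peroxide-induced death in the single-dose screen, raw or plate-pattern-corrected value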
PHOSPHO1 inh = blocks human PHOSPHO1 phosphatase activity. recombinant PHOSPHO1, absorbance phosphatase assay. inhibition, % at 13.3 µM. 1.1% of 290,000 active. AID 1565. Q8TCT1; in the data active = inhibition above about 60%
Target sequence (Q8TCT1 whole entry, looked up): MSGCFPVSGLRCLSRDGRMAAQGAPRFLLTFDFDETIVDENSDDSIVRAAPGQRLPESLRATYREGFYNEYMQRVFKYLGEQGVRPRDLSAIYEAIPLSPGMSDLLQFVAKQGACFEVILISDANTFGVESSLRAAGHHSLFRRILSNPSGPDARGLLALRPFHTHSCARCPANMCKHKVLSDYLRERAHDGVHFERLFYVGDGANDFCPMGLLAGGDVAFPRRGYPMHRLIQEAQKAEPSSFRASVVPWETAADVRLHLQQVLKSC
PfG6PD confirm = PfG6PD inhibition, single-dose confirmed | shares compounds with PfGluPho inh | recombinant PfGluPho, NADPH-diaphorase-resazurin fluorescence | inhibition, % at 20 µM | 34% of 2,400 active | AID 504753;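 active = inhibition of at least 50% at 20 µM in any single replicate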
Diaph ctr 10uM = inhibits diaphorase or oxidizes, flagging false PfG6PD hits; shares compounds with PfGluPho inh; diaphorase-coupled resazurin reduction, fluorescence, NADPH 10 uM; inhibition, % at 20 µM; 39% of 820 active;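 active = average inhibition reaching 50% or more with the compound at 20 µM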;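 also: resorufin red fluorescence formed as diaphorase reduces resazurin using NADPH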
Diaph ctr 30uM = inhibits diaphorase or oxidizes, flagging false PfG6PD hits. shares compounds with PfGluPho inh. Diaphorase/resazurin coupled assay, resorufin fluorescence, 30 uM NADPH. inhibition, % at 20 µM. 29% of 820 active. AID 504863;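 active = inhibition averaging 50% or more, tested at 20 µM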
Of the large screens only hits and unclear results are named; the others gave an inactive call (follow-up assays come after a bar, where shown). Hits are enriched below; roughly 5.6% of the tested compounds scored in any of these assays.

O=C(CCC(=O)Nc1ccccc1Cl)N/N=C/c1ccccc1	PfGluPho inh 105 | PfG6PD confirm 81 | Diaph ctr 10uM 69 | Diaph ctr 30uM inactive
Cc1ccc([C@H]2N[C@]3(CCCN(Cc4ccc(C(F)(F)F)cc4)C3=O)[C@H]3C(=O)N(Cc4ccccc4)C(=O)[C@@H]23)cc1	none (no result: M18AAP inhibitor, ALR inh, PHOSPHO1 inh)
Nc1ccccc1SSc1ccccc1N	PfGluPho inh 68.8 (no result: ALR inh) | PfG6PD confirm inactive
COC(=O)c1sc(NC(=O)c2cc(-c3ccccc3)nc3ccccc23)c(C#N)c1C	M18AAP inhibitor 45.4, PfGluPho inh 64.7, PHOSPHO1 inh 96.2 | PfG6PD confirm inactive
O=C1C(Nc2ccccc2)=C/C(=N/S(=O)(=O)c2cccs2)c2ccccc21	PfGluPho inh 109.7 | PfG6PD confirm 92.0 | Diaph ctr 10uM 77.9 | Diaph ctr 30uM 79.6
O=C(O)C(Cc1ccccc1)N1C(=O)C=CC1=O (stereo not given)	PfGluPho inh 90 (no result: M18AAP inhibitor, ALR inh, PHOSPHO1 inh) | PfG6PD confirm 85 | Diaph ctr 10uM inactive | Diaph ctr 30uM inactive
CCS(=O)(=O)c1ccc2oc(Nc3ccc(C(C)C)cc3)nc2c1	PfGluPho inh 74.1, PHOSPHO1 inh 82.4 | PfG6PD confirm inactive
O=C1Nc2cc(C(=O)NCCCN3CCCC3)ccc2S/C1=C/c1cccc(Cl)c1	PfGluPho inh 61 (no result: M18AAP inhibitor, ALR inh, PHOSPHO1 inh) | PfG6PD confirm 79 | Diaph ctr 10uM inactive | Diaph ctr 30uM inactive
CCN(CC)c1ccc(NC(=O)c2ccc(=O)[nH]c2)cc1S(=O)(=O)Nc1ccccc1OC	PfGluPho inh 61.8 | PfG6PD confirm inactive
O=C(Nc1sc2c(c1C(=O)O)CCCC2)c1cccc(Cl)c1	PfGluPho inh 62 | PfG6PD confirm inactive
CCOC(=O)C1=C(C)NC(=S)NC1c1ccc(OCC(=O)N2CCCCCC2)cc1 (stereo not given)	none (no result: ALR inh)
CSc1cc(SC)ncn1	none (no result: M18AAP inhibitor, ALR inh, PHOSPHO1 inh)
COC(=O)CCC(=O)OC1(C)C(=O)C2=CN(CCCOC(C)C)C(c3ccc(OC)cc3)=CC2=C(Br)C1=O (stereo not given)	PfGluPho inh 82.0 (no result: M18AAP inhibitor, ALR inh) | PfG6PD confirm inactive
CCOc1ccc(Nc2nc3cc(S(=O)(=O)N(CC)CC)ccc3o2)cc1	PfGluPho inh 62.5 | PfG6PD confirm inactive
C/C(=N\Nc1ccccn1)c1ccc(C#N)cc1	none
Clc1nssc1=Nc1ccc(Br)cc1	PfGluPho inh 78.6, PHOSPHO1 inh 80.0 (no result: ALR inh) | PfG6PD confirm inactive
COC(=O)CCC(=O)OC1(C)C(=O)C2=CN(C3CC3)C(c3ccc(OC)cc3)=CC2=C(Br)C1=O (stereo not given)	PfGluPho inh 71.7 (no result: M18AAP inhibitor, PHOSPHO1 inh) | PfG6PD confirm 52.4 | Diaph ctr 10uM inactive | Diaph ctr 30uM inactive
Cc1cc(O)c(C(C)C)cc1N=Nc1ccccc1C(=O)O	none
COc1ccc(C[C@@H]2OC3(C=CC(=O)C=C3)O[C@H]2Cc2ccc(OC)cc2)cc1	PfGluPho inh 62.2 (no result: M18AAP inhibitor, ALR inh, PHOSPHO1 inh) | PfG6PD confirm inactive
Cc1cccc(NC(=O)Nc2cc(C)on2)c1	none
COc1ccc2c(C)cc(Sc3nnnn3-c3ccccc3)nc2c1	PfGluPho inh 60.0 | PfG6PD confirm inactive
Clc1ccc(-c2nnnn2-c2ccc(Cl)cc2)cc1	none
Cc1cc(Cl)cc(C)c1OCC(=O)NC1CCCCCC1	none (no result: M18AAP inhibitor, PHOSPHO1 inh)
COC1=CC(=O)C=C(OC)C1(O)CC(C)=O	PfGluPho inh 68.5 (no result: M18AAP inhibitor, ALR inh, PHOSPHO1 inh) | PfG6PD confirm 53.9 | Diaph ctr 10uM inactive | Diaph ctr 30uM inactive
O=C(CSC1=NS(=O)(=O)c2ccccc2N1)Nc1cccc(F)c1	none (no result: M18AAP inhibitor, ALR inh, PHOSPHO1 inh)
Cc1ccc(OCCC(=O)N(CCC(C)C)c2c(N)n(Cc3ccccc3)c(=O)[nH]c2=O)cc1	none (no result: M18AAP inhibitor, PHOSPHO1 inh)
Fc1cccc(Cl)c1CNc1ccc(N2CCCC2)cc1	ALR inh 98.6, PfGluPho inh 106.4 | PfG6PD confirm 87.1 | Diaph ctr 10uM inactive | Diaph ctr 30uM inactive
CC1CCCN(C(=O)CSc2nnc3ccccn23)C1 (stereo not given)	none (no result: M18AAP inhibitor, PHOSPHO1 inh)
CC(C)COC(=O)N(C)C[C@H]1OCc2cnnn2CCCC(=O)N([C@H](C)CO)C[C@@H]1C	none (no result: M18AAP inhibitor, ALR inh, PHOSPHO1 inh)
O=C(OCC(=O)N1CCCCCC1)c1cc(S(=O)(=O)N2CCOCC2)ccc1F	none (no result: M18AAP inhibitor, ALR inh, PHOSPHO1 inh)
CC1CCCCC1NC(=O)CSc1nnnn1C (stereo not given)	none (no result: M18AAP inhibitor, ALR inh, PHOSPHO1 inh)
O=C(NC1=C(NC2CCS(=O)(=O)C2)C(=O)c2ccccc2C1=O)c1ccccc1 (stereo not given)	PfGluPho inh 103.8 | PfG6PD confirm 95.4 | Diaph ctr 10uM 98.2 | Diaph ctr 30uM 90.0
COc1ccccc1/C=N/NC(=O)c1nnn(-c2nonc2N)c1-c1cccs1	PfGluPho inh 92.8 | PfG6PD confirm 55.3 | Diaph ctr 10uM 84.9 | Diaph ctr 30uM 66.5
O=C(NCCc1ccccc1)c1ccc2nc(-c3ccco3)c(-c3ccco3)nc2c1	PfGluPho inh 60 | PfG6PD confirm inactive
O=C(COC(=O)C1CC(O)CN1S(=O)(=O)c1ccccc1[N+](=O)[O-])c1ccc[nH]1 (stereo not given)	none (no result: M18AAP inhibitor, PHOSPHO1 inh)
Cc1cc(C(=O)NCCc2ccc(Cl)cc2)no1	none
CCc1c(C)sc(NC(=O)C2CCCCC2C(=O)O)c1C(N)=O (stereo not given)	PfGluPho inh 74 (no result: ALR inh) | PfG6PD confirm inactive
CN(C(=O)c1cc2n(n1)C(C(F)(F)F)CC(c1ccco1)N2)c1ccccc1 (stereo not given)	PfGluPho inh 93.9 | PfG6PD confirm 65.8 | Diaph ctr 10uM 80.0 | Diaph ctr 30uM 52.8
COC(=O)c1cc2ccccc2c(-c2c(OC)c(C(=O)OC)cc3ccccc23)c1OC	PfGluPho inh 89.3 | PfG6PD confirm inactive
O=C1N(c2ccccc2)C[C@@H]2C[C@@H](c3cccs3)N3CCC[C@@]123	none
COC(=O)C1=C(C)NC(C)=C(C(=O)OCC(C)C)C1c1ccccc1[N+](=O)[O-] (stereo not given)	PfGluPho inh 61.6 (no result: M18AAP inhibitor, PHOSPHO1 inh) | PfG6PD confirm inactive
O=C(Nc1ccc(-c2cn3ccsc3n2)cc1)C1CCCC1	none
O=[N+]([O-])c1cccc(SSc2cccc([N+](=O)[O-])c2)c1	PfGluPho inh 115 (no result: M18AAP inhibitor, ALR inh, PHOSPHO1 inh) | PfG6PD confirm 52 | Diaph ctr 10uM inactive | Diaph ctr 30uM inactive
O=C(Nc1nc2ccccc2s1)C1=NN(c2ccccc2)C(=O)CC1	none
O=C(CCSCCC(=O)NN=Cc1cccc(Cl)c1)NN=Cc1cccc(Cl)c1	PfGluPho inh 86 (no result: M18AAP inhibitor, ALR inh, PHOSPHO1 inh) | PfG6PD confirm 88 | Diaph ctr 10uM 79 | Diaph ctr 30uM 66
C=CCn1c2ccccc2c(=O)c2cc(C#CC3(O)CCCCC3)ccc21	PfGluPho inh 104.1 | PfG6PD confirm 55.3 | Diaph ctr 10uM 69.9 | Diaph ctr 30uM 53.5
CCc1ccc(NC(=O)c2ccc(NC(=O)C3CCCO3)cc2)cc1 (stereo not given)	none
CC1CCc2[nH]c3ccc(C(=O)N(C)CC(=O)Nc4ccc(F)cc4)cc3c2C1 (stereo not given)	none

High-throughput results as filed in PubChem.
